Measured values as given in PubChem BioAssay AID1159580 (chemical genetic matrix, 2015).
About 2,000 (36%) of roughly 5,500 compounds were called active. Inconclusive results (about 18%) are left out. Cut-off read from the data, not from the text of the source: active = normalized growth mostly below about 0.91 (no sharp cut-off); inconclusive = no clear call, values can overlap the other calls; inactive = mostly above about 0.92. Some of the results follow.

Assay: chemical genetic growth profiling, strain panel (AID 1159580);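 note: tested at 20 µM; growth read once vehicle control cultures reached saturation at 30 °C; 1 = growth at the plate median or of vehicle wells; lower values mean less growth of the strain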
Conditions: S. cerevisiae deletion strains, growth OD
[1] = locus YHR030C, strain SLT2, hits give low values
[2] = locus YHR079C, strain IRE1, hits give low values
[3] = locus YJL095W, strain BCK1, hits give low values
[4] = locus YJR066W, strain TOR1, hits give low values
[5] = locus YLR113W, strain HOG1, hits give low values
[6] = locus YNL183C, strain NPR1, hits give low values
[7] = locus YOR231W, strain MKK1, hits give low values
[8] = locus YPL256C, strain CLN2, hits give low values

Measured: normalized growth

CC(C)CC(NC(=O)CCN)C(=O)O (centres undefined)
inactive: [1] 0.976 | [2] 0.964 | [3] 0.974 | [4] 0.896 | [5] 0.986 | [6] 0.886 | [7] 0.993 | [8] 0.975

NCCCN=c1ccc2c3c1c(O)c1c(O)ccc(=O)c1c3[nH]n2CCNCCO
active: [8] 1.16 [resistant]
inactive: locus YAR019C, strain CDC15, hits give low values 0.984 | locus YBL105C, strain PKC1, hits give low values 0.977 | locus YBR135W, strain CKS1, hits give low values 0.986 | locus YBR136W, strain MEC1, hits give low values 0.97 | locus YBR160W, strain CDC28, hits give low values 0.982 | locus YDL017W, strain CDC7, hits give low values 0.976 | locus YDL028C, strain MPS1, hits give low values 0.976 | locus YDL101C, strain DUN1, hits give low values 0.969 | locus YDL108W, strain KIN28, hits give low values 0.978 | locus YDL132W, strain cdc53, hits give low values 0.979 | locus YDL214C, strain PRR2, hits give low values 0.993 | locus YDR052C, strain DBF4, hits give low values 0.976 | locus YDR054C, strain cdc34, hits give low values 0.974 | locus YDR226W, strain ADK1, hits give low values 0.984 | locus YDR477W, strain SNF1, hits give low values 0.977 | locus YER123W, strain YCK3, hits give low values 0.978 | locus YER133W, strain GLC7, hits give low values 0.977 | locus YFL009W, strain cdc4, hits give low values 0.982 | locus YFL029C, strain CAK1, hits give low values 0.986 | locus YFR003C, strain YPI1, hits give low values 0.973 | locus YFR019W, strain FAB1, hits give low values 0.948 | locus YFR028C, strain CDC14, hits give low values 0.981 | locus YGR040W, strain KSS1, hits give low values 0.977 | locus YGR052W, strain FMP48, hits give low values 0.984 | locus YGR092W, strain DBF2, hits give low values 0.688 | [1] 1.03 | [2] 1.01 | locus YHR082C, strain KSP1, hits give low values 1.05 | locus YHR205W, strain SCH9, hits give low values 0.916 | locus YIL147C, strain SLN1, hits give low values 0.969 | [3] 0.893 | locus YJL128C, strain PBS2, hits give low values 0.957 | locus YJL157C, strain FAR1, hits give low values 0.994 | locus YJR016C, strain ILV3, hits give low values 0.982 | locus YJR066W, strain TOR1 (second series), hits give low values 0.964 | [4] 1.01 | locus YKL048C, strain ELM1, hits give low values 0.94 | locus YKL067W, strain YNK1, hits give low values 0.983 | locus YKL101W, strain HSL1, hits give low values 0.957 | locus YKL193C, strain SDS22, hits give low values 0.971 | locus YKL203C, strain TOR2, hits give low values 1.01 | [5] 0.982 | locus YLR133W, strain CKI1, hits give low values 0.993 | locus YLR403W, strain SFP1, hits give low values 0.916 | locus YML070W, strain DAK1, hits give low values 0.956 | locus YMR001C, strain CDC5, hits give low values 0.984 | locus YMR205C, strain PFK2 (second series), hits give low values 1 | locus YMR277W, strain FCP1, hits give low values 0.975 | locus YNL006W, strain LST8, hits give low values 0.989 | locus YNL020C, strain ARK1, hits give low values 0.992 | locus YNL161W, strain CBK1, hits give low values 0.986 | [6] 1 | locus YNL207W, strain RIO2, hits give low values 0.975 | locus YNL222W, strain SSU72, hits give low values 0.995 | locus YNL307C, strain MCK1 (second series), hits give low values 0.82 | locus YOL078W, strain AVO1, hits give low values 0.971 | locus YOL136C, strain PFK27, hits give low values 0.965 | locus YOR061W, strain CKA2, hits give low values 0.874 | locus YOR119C, strain RIO1, hits give low values 1 | [7] 0.996 | locus YOR329C, strain SCD5, hits give low values 0.975 | locus YPL031C, strain PHO85, hits give low values 0.96 | locus YPL153C, strain RAD53, hits give low values 0.97 | locus YPL204W, strain HRR25, hits give low values 0.951 | locus YPL209C, strain IPL1, hits give low values 0.98 | locus YPR025C, strain CCL1, hits give low values 0.979 | locus YPR106W, strain ISR1, hits give low values 0.976 | locus YPR111W, strain DBF20, hits give low values 0.979 | strain NNK1, hits give low values 0.978 | strain TSCII, hits give low values 0.981
